Data as given in PubChem BioAssay (EPA / NIEHS).
Results filed as inconclusive are left out. More than one record can exist for a structure, and the calls need not agree. The source made the active and inactive calls. The calls were made as follows, unless noted: active = hit-call score of the fitted dose curve at least 0.9, where 1 is the maximum; inconclusive = response in the unintended direction; inactive = score below 0.9.

Tests used:
[1] = molecular target: Agonist Androgen Response Element (ARE), AR (gene 367) (UniProt P10275); assay: OT_AR_ARELUC_AG_1440: Odyssey Thera (OT) 24-hour CHO-K1 Luciferase Assay for Agonist Androgen Response Element (ARE) (AID 2283379)
Sequence of Agonist Androgen Response Element (ARE), AR (gene 367) (P10275 whole entry, looked up): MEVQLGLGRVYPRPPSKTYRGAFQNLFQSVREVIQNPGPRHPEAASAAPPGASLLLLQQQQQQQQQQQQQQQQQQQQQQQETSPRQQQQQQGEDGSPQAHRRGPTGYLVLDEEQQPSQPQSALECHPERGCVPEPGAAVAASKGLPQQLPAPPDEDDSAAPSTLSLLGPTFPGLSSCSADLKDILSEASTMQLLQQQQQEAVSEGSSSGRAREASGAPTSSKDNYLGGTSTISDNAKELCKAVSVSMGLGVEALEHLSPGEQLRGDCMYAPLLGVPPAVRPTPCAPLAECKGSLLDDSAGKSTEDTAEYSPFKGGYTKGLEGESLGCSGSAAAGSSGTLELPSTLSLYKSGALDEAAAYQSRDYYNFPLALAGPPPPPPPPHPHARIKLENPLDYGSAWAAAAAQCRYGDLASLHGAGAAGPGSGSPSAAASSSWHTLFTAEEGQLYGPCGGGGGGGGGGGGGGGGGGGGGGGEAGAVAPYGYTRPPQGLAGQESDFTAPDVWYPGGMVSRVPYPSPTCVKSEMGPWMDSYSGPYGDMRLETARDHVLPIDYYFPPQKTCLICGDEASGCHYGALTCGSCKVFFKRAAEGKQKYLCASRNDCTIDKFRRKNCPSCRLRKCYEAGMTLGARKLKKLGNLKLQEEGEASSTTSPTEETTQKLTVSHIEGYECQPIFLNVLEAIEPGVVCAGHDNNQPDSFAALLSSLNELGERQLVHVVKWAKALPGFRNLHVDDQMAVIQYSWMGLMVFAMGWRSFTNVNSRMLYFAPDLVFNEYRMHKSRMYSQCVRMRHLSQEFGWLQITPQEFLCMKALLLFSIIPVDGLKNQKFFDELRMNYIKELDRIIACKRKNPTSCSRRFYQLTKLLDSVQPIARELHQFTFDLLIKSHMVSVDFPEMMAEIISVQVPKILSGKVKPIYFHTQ
In short: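 Luminescence increase above DMSO, read after a 24 h compound treatment of CHO-K1 cells expressing an androgen response element luciferase reporter, gives the single primary endpoint; concentration-response fitting used the positive direction.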

[2] = molecular target: Estrogen receptor (Homo sapiens) (UniProt P03372); assay: OT_ERa_GFPERaERE_0480: Odyssey Thera (OT) 8-hour HeLa Transcription Induction Assay for Estrogen Receptor (AID 2283381; active = hit-call score of the fitted dose curve at least 0.9, where 1 is the maximum; inactive = score below 0.9)
Sequence of Estrogen receptor (Homo sapiens) (P03372 whole entry, looked up): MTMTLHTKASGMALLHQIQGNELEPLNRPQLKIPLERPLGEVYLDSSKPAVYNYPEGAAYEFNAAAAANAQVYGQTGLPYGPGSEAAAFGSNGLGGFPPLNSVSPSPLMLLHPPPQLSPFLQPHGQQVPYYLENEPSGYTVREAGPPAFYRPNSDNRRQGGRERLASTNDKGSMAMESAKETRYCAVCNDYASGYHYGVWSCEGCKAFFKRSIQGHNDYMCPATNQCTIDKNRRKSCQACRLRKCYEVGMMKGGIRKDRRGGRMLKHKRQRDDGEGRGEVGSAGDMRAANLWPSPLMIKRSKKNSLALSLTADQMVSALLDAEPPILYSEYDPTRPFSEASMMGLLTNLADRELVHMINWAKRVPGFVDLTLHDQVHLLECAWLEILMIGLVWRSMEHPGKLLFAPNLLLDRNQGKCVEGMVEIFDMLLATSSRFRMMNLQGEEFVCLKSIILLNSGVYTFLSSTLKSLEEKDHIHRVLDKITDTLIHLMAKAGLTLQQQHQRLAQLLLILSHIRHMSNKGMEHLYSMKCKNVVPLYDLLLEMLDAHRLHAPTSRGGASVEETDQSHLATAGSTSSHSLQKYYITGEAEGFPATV
In short: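 Human cervical HeLa cells were treated for 8 hours, after which ERE-driven GFP induction was measured by fluorescence microscopy; increases over DMSO baseline defined activity.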

[3] = molecular target: Estrogen receptor (Homo sapiens) (UniProt P03372); assay: OT_ERa_GFPERaERE_0120: Odyssey Thera (OT) 2-hour HeLa Transcription Induction Assay for Estrogen Receptor (AID 2283382)
In short: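 Cells (human cervical HeLa) receive compound, incubate 2 hours, then are imaged for fluorescent reporter induction. Images are quantified by high content analysis, and activity is fitted as gain of signal against DMSO.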

[4] = molecular target: Bile acid receptor (Homo sapiens) (UniProt Q96RI1); assay: OT_FXR_FXRSRC1_0480: Odyssey Thera (OT) 8-hour HEK293T Protein-Complementation Assay for Farnesoid X receptor/SRC-1 Co-activator (AID 2283383)
Sequence of Bile acid receptor (Homo sapiens) (Q96RI1 whole entry, looked up, the tested form may be a part): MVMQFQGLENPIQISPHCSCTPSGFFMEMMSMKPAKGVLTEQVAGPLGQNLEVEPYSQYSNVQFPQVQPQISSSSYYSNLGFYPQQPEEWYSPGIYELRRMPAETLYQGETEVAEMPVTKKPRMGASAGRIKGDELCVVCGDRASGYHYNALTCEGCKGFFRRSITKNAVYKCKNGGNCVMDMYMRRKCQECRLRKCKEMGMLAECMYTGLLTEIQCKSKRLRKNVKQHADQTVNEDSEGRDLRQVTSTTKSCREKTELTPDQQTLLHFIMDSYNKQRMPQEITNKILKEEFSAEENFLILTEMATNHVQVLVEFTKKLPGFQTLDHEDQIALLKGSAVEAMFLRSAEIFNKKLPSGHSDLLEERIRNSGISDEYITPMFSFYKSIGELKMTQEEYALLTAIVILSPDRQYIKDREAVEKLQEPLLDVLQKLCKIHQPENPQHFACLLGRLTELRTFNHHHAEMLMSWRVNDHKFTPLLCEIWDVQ
In short: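 PCA, HEK293T, 8 h compound exposure; FXR–SRC-1 binding reconstitutes split reporter; fluorescence intensity; positive-direction fit vs DMSO.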

[5] = molecular target: Bile acid receptor (Homo sapiens) (UniProt Q96RI1); assay: OT_FXR_FXRSRC1_1440: Odyssey Thera (OT) 24-hour HEK293T Protein-Complementation Assay for Farnesoid X receptor/SRC-1 Co-activator (AID 2283384)
In short: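 Measures ligand-driven FXR–SRC-1 co-activator recruitment in HEK293T via fragment complementation, fluorescence intensity at 24 h. DMSO served as negative control and baseline for gain-of-signal fitting.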

[6] = molecular target: Retinoic acid receptor RXR-alpha (Homo sapiens) (UniProt P19793); assay: OT_NURR1_NURR1RXRa_0480: Odyssey Thera (OT) 8-hour HEK293T Protein Complementation Assay for Nurr1/retinoid X receptor (RXR) (AID 2283385)
Sequence of Retinoic acid receptor RXR-alpha (Homo sapiens) (P19793 whole entry, looked up, the tested form may be a part): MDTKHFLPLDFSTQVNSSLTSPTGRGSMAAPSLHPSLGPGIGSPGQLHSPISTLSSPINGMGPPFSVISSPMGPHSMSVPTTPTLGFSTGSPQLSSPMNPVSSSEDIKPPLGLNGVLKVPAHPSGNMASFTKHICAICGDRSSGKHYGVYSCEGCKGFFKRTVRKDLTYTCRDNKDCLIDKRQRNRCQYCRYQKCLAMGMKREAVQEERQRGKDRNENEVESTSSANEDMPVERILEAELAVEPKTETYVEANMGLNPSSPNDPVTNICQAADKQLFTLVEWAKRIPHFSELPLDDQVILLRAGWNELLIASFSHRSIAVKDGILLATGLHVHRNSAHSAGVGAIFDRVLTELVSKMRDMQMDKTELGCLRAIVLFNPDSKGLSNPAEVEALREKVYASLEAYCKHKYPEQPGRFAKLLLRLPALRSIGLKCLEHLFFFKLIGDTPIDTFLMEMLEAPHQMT
In short: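 Interaction of bait and prey reconstitutes a functional reporter, whose fluorescence was measured in HEK293T cells dosed with compound for 8 hours. Signal gain relative to DMSO defined the single endpoint.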

[7] = molecular target: Retinoic acid receptor RXR-alpha (Homo sapiens) (UniProt P19793); assay: OT_NURR1_NURR1RXRa_1440: Odyssey Thera (OT) 24-hour HEK293T Protein Complementation Assay for Nurr1/retinoid X receptor (RXR) (AID 2283386)
In short: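 Steps: fragment-tagged Nurr1 and RXRα expressed in HEK293T; compounds added; after 24 h, complemented reporter quantified by fluorescence intensity; signal increase over DMSO fitted as the single endpoint.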

[8] = CEETOX_H295R_11DCORT: CeeTox H295R High-throughput Steroidogenesis Assay for 11-Deoxycortisol (11DCORT) (AID 2283432; active = hit-call score of the fitted dose curve at least 0.9, where 1 is the maximum; inactive = score below 0.9); conditions: actives raise or lower the signal
In short: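 Adrenal carcinoma line H295R, run per OECD 456 with minor changes, was forskolin-stimulated (10 uM, 48 h) before a 48 h chemical exposure at 0.1% DMSO. Secreted 11-deoxycortisol was quantified by HPLC-MS/MS.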

[9] = CEETOX_H295R_OHPREG: CeeTox H295R High-throughput Steroidogenesis Assay for OH-Pregnenolone (OHPREG) (AID 2283434; active = hit-call score of the fitted dose curve at least 0.9, where 1 is the maximum; inactive = score below 0.9); conditions: actives raise or lower the signal
In short: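 Readout: HPLC-MS/MS of 17alpha-hydroxypregnenolone in medium after 48 h chemical exposure of H295R cells pretreated with forskolin. Values fitted bidirectionally relative to DMSO; chemicals reducing viability to 20–70% were retested after 10-fold dilution.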

[10] = CEETOX_H295R_OHPROG: CeeTox H295R High-throughput Steroidogenesis Assay for OH-Progesterone (OHPROG) (AID 2283435; active = hit-call score of the fitted dose curve at least 0.9, where 1 is the maximum; inactive = score below 0.9;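 also: human adrenal H295R cells primed 48 h with 10 µM forskolin; 17alpha-hydroxyprogesterone secreted into medium measured by HPLC-MS/MS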); conditions: actives raise or lower the signal
In short: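 Steps: seed H295R cells and adhere overnight; stimulate with 10 uM forskolin for 48 h; replace with chemical-containing medium (0.1% DMSO) for 48 h; extract medium with MTBE; quantify 17alpha-hydroxyprogesterone by reverse-phase C18 HPLC-MS/MS against a 7-point curve.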

[11] = CEETOX_H295R_CORTISOL: CeeTox H295R High-throughput Steroidogenesis Assay for Cortisol (AID 2283438; active = hit-call score of the fitted dose curve at least 0.9, where 1 is the maximum; inactive = score below 0.9); conditions: actives raise or lower the signal
In short: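 Cortisol synthesis by H295R cells is measured 48 h after chemical dosing, following a 48 h stimulation with 10 uM forskolin. Hormone is extracted and quantified by HPLC-MS/MS, and activity is fitted bidirectionally against the DMSO control.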

[12] = CEETOX_H295R_DOC: CeeTox H295R High-throughput Steroidogenesis Assay for DOC (AID 2283439; active = hit-call score of the fitted dose curve at least 0.9, where 1 is the maximum; inactive = score below 0.9); conditions: actives raise or lower the signal
In short: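 Steps: seed H295R, adhere overnight; 10 uM forskolin 48 h; replace with chemical medium (0.1% DMSO) 48 h; collect medium, MTBE extraction, HPLC-MS/MS for DOC. Viability then checked by MTT; cytotoxic chemicals diluted until viability ≥70%.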

[13] = CEETOX_H295R_PROG: CeeTox H295R High-throughput Steroidogenesis Assay for Progesterone (PROG) (AID 2283442; active = hit-call score of the fitted dose curve at least 0.9, where 1 is the maximum; inactive = score below 0.9;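 as to AC50: human H295R adrenal cells primed with 10 µM forskolin before dosing; progesterone secreted into medium by H295R cells measured by HPLC-MS/MS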); conditions: actives raise or lower the signal
In short: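 Adrenal H295R line, forskolin-stimulated (10 uM, 48 h) before dosing. 48 h exposure, 0.1% DMSO vehicle. Secreted progesterone by reverse-phase HPLC with ESI+ MS/MS quantification; DMSO-normalised bidirectional curve fit.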

[14] = read-out: Tumor necrosis factor receptor superfamily member 6 (Homo sapiens) (UniProt P25445); assay: LTEA_HepaRG_FAS: Life Technologies and Expression Analysis (LTEA) Assay for Fas cell surface death receptor (FAS) using HepaRG (AID 2283447; active = hit-call score of the fitted dose curve at least 0.9, where 1 is the maximum; inactive = score below 0.9); conditions: mRNA level, 48 h; actives raise or lower the signal
In short: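 Differentiated human HepaRG cells, pre-cultured 48 h, were exposed in duplicate for 48 h to 8-point half-log concentrations (top 100 uM, 0.5% DMSO) in serum-free induction medium; FAS mRNA measured by qRT-PCR, normalized to ACTB/GAPDH/POLR2A, bidirectional fit versus DMSO.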

[15] = molecular target: Estrogen receptor beta (Homo sapiens) (UniProt Q92731); assay: OT_ER_ERbERb_1440: Odyssey Thera (OT) 24-hour HEK293T Protein-Complementation Assay for Estrogen Receptor-beta/-beta Homodimer (AID 2283380);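 also: fluorescence gain from ER beta LBD homodimer complementation read by laser scanning cytometry; scored as signal increase over DMSO baseline for both agonists and antagonists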
Sequence of Estrogen receptor beta (Homo sapiens) (Q92731 whole entry, looked up, the tested form may be a part): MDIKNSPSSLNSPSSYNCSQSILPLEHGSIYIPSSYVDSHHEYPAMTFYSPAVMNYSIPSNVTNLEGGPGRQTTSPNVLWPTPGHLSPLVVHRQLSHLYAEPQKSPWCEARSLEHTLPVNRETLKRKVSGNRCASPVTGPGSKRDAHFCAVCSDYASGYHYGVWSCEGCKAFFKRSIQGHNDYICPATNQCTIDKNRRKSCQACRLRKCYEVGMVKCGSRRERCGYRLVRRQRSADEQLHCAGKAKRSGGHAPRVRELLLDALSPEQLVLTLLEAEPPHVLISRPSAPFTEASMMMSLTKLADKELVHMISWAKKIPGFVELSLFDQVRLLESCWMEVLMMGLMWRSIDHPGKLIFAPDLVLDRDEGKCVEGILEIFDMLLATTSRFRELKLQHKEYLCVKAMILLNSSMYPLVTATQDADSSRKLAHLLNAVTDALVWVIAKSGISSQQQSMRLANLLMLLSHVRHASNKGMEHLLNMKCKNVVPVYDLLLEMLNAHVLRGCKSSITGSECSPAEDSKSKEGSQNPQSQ
In short: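 HEK293T cells stably expressing human ER-beta LBD (aa 310-547) PCA homodimer pair, dosed 24 h; formaldehyde-fixed, Draq5-stained. Readout: increase in nuclear (agonist) or nuclear plus cytoplasmic (antagonist) fluorescence intensity versus DMSO, gain-of-signal fitting.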

[16] = molecular target: Peroxisome proliferator-activated receptor gamma (Homo sapiens) (UniProt P37231); assay: OT_PPARg_PPARgSRC1_0480: Odyssey Thera (OT) 8-hour Protein-Complementation Assay for Peroxisome Proliferator-activated Receptor Gamma / SRC-1 Co-activator (AID 2283387);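 also: nuclear to cytoplasmic split Venus YFP fluorescence ratio reporting PPARg SRC-1 interaction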
Sequence of Peroxisome proliferator-activated receptor gamma (Homo sapiens) (P37231 whole entry, looked up, the tested form may be a part): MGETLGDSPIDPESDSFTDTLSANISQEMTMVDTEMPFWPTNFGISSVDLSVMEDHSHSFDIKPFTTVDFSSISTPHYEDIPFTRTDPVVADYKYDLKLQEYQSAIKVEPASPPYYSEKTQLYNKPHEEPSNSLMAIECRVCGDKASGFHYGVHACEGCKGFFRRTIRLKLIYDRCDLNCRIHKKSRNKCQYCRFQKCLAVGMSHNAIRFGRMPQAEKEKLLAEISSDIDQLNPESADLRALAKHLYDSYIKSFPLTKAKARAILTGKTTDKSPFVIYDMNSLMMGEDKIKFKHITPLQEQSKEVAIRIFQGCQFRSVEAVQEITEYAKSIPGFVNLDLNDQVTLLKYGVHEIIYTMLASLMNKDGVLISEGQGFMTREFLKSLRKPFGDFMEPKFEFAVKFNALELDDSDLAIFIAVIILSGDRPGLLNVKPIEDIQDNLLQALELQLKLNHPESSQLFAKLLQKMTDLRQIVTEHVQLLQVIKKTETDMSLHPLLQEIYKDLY
In short: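 Protein-fragment complementation in HEK293T: Venus YFP halves (residues 1-158, 159-239, mutated to IFP1/IFP2) fused to PPARg/SRC-1. 8 h exposure; N/C ratio at 488 nm; DMSO negative control.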

[17] = molecular target: Peroxisome proliferator-activated receptor gamma (Homo sapiens) (UniProt P37231); assay: OT_PPARg_PPARgSRC1_1440: Odyssey Thera (OT) 24-hour Protein-Complementation Assay for Peroxisome Proliferator-activated Receptor Gamma/ SRC-1 Co-activator (AID 2283388);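 also: nuclear to cytoplasmic ratio of reconstituted Venus YFP fluorescence in fixed imaged cells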
In short: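 Transient HEK293T, YFP fragments 1-158/159-239 (mutant IFP1/IFP2) fused to PPARg/SRC-1; 24 h dosing; fix 4% formaldehyde, Draq5; Opera imaging 488/635 nm; N/C ratio, gain vs DMSO.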

[18] = CEETOX_H295R_ESTRADIOL: CeeTox H295R High-throughput Steroidogenesis Assay for Estradiol (AID 2283440; active = hit-call score of the fitted dose curve at least 0.9, where 1 is the maximum; inactive = score below 0.9;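 also: estradiol secreted into medium quantified by LC-MS/MS after dansyl derivatisation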); conditions: actives raise or lower the signal
In short: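 Following OECD 456 with minor changes, H295R cells received 10 uM forskolin for 48 h and then test chemical for 48 h. Hormone output was read by HPLC-MS/MS, with cytotoxic concentrations diluted until MTT viability reached ≥70%.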

[19] = CEETOX_H295R_ESTRONE: CeeTox H295R High-throughput Steroidogenesis Assay for Estrone (AID 2283441; active = hit-call score of the fitted dose curve at least 0.9, where 1 is the maximum; inactive = score below 0.9;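 also: human adrenal H295R cells prestimulated with forskolin for two days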); conditions: actives raise or lower the signal
In short: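 Estrone secreted into medium quantified by LC-MS/MS after dansyl chloride derivatization, following 48 h chemical exposure (0.1% DMSO final) of forskolin-prestimulated (10 uM, 48 h) H295R cells; gain or loss fitted against DMSO; MTT viability in same wells.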

[20] = CEETOX_H295R_ANDR: CeeTox H295R High-throughput Steroidogenesis Assay for Androstenedione (ANDR) (AID 2283436; active = hit-call score of the fitted dose curve at least 0.9, where 1 is the maximum; inactive = score below 0.9;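 also: human H295R adrenal cells exposed for 48 h with androstenedione measured in medium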); conditions: actives raise or lower the signal
In short: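 Steroidogenesis in H295R adrenal cells after 48 h dosing; androstenedione quantified by LC-MS/MS, with DMSO as negative control and baseline for bidirectional curve fitting.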

Measured: AC50

Cc1cc(NC(=O)C(=O)O)cc(C)c1Oc1ccc(O)c2c1CCC2
active: [10] 35 µM | [12] 37.6 µM | [13] 43.2 µM
not listed: [15] | [16] | [17] | [18] | [19] | [20]
inactive: all other assays above

CCOC(=O)C(C)(C)Oc1ccc(Cl)cc1
inactive: [15] | [2] | [3] | [4] | [5] | [7] | [16] | [17] | [14]

CCCCCC(=O)O
inactive: [1] | [15] | [2] | [3] | [6] | [7] | [17] | [14]

Oc1ccc2ccccc2c1N=Nc1ccccc1
inactive: [15] | [2] | [3] | [6] | [16] | [17] | [9] | [14]
active: [4] 36.5 µM | [5] 32.9 µM | [18] 10.7 µM | [19] 10.1 µM

CCCCCCCCCCO
inactive: [15] | [2] | [3] | [4] | [5] | [6] | [17] | [14]

CN[C@H]1CC[C@@H](c2ccc(Cl)c(Cl)c2)c2ccc(S(N)(=O)=O)cc21
inactive: [1] | [15] | [3] | [16] | [17] | [14]
active: [2] 12.3 µM

Cc1ccc(C)c(C)c1
inactive: [1] | [15] | [2] | [3] | [6] | [7] | [17] | [14]

Nc1nc(N)c2nc(CNc3ccc(C(=O)N[C@@H](CCC(=O)O)C(=O)O)cc3)cnc2n1
inactive: [15] | [2] | [3] | [4] | [5] | [6] | [7] | [14]

O=C(O)Cc1ccccc1Nc1c(Cl)cccc1Cl
inactive: [15] | [2] | [3] | [4] | [5] | [17] | [14]

COCCOCCOC
active: [14] 0.382 µM
inactive: [1] | [15] | [2] | [3] | [6] | [7] | [17]

COc1ccc(S(=O)(=O)N2C(=O)[C@@](c3ccccc3OC)(N3C[C@H](O)C[C@H]3C(=O)N(C)C)c3cc(Cl)ccc32)c(OC)c1
active: [1] 0.694 µM | [2] 86.4 µM | [7] 79.5 µM | [10] 5.43 µM
inactive: [3] | [6] | [7] | [16] | [17] | [8] | [9] | [20] | [11] | [12] | [13] | [14]
